ELG1 DNA repair: qHTS screen for small molecules that inhibit ELG1-dependent DNA repair in human embryonic kidney (HEK293T) cells expressing luciferase-tagged ELG1. AID 504467, 2011. actives 2.3% (n = 330,000). Potency, µM (highest dose often 46.1 µM), for inactives: top-dose activity change, negative = inhibition, most hits filed as inhibitors. HEK293T ELG1-luciferase reporter, luminescence, 16 h; DNA damage induced by 5-fluorouridine; note: potency is the fitted concentration of half-maximal effect; nearly all actives have a fitted effect of over 55% in size
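Overnight (16 hr) co-exposure of 2,000 cells/well to 5-fluorouridine and compound at 37 °C preceded detection. Luciferase was quantified via ONE-Glo luminescence; loss of signal denotes inhibition.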
DT40 TDP1 no CPT: qHTS for Inhibitors of human tyrosyl-DNA phosphodiesterase 1 (TDP1): qHTS in cells in absence of CPT | DT40 Tdp1-/- hTDP1 cells, no CPT, ATP luminescence, 48 h | Potency, µM (highest dose often 46.2 µM), for the others: at the highest dose activity change, negative = growth inhibition, actives largely listed as inhibitors | actives 15% (n = 420,000); note: potency is the fitted concentration of half-maximal effect; nearly all actives have a fitted effect of over 55% in size
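Stably hTDP1-transfected Tdp1-null chicken DT40 cells were treated with library compounds minus camptothecin and grown for at least 48 hr at 37 °C, after which cellular ATP was quantified by luminescence.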
VP16 counter: VP16 counterscreen qHTS for inhibitors of ROR gamma transcriptional activity; actives 3.5% (n = 310,000); Potency, µM (doses to about 53.6 µM), inactives show at the top dose activity, negative = inhibition, hits mostly inhibitors; Drosophila S2 Gal4-VP16 UAS-luciferase, luminescence, 20 h;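 note: Gal4-VP16 expression switched on by copper sulfate through the metallothionein promoter; potency is the fitted concentration of half-maximal effect; nearly all actives have a fitted effect of over 50% in size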
DT40 TDP1 CPT: qHTS for Inhibitors of human tyrosyl-DNA phosphodiesterase 1 (TDP1): qHTS in cells in presence of CPT; chicken DT40 Tdp1-/-;hTDP1 cells + 20 nM CPT, ATP luminescence, 48 h; actives 12% (n = 420,000); Potency, µM (top dose mostly 46.2 µM), without a hit: top-dose activity change, negative = growth inhibition, usual class: inhibitors; note: potency is the fitted concentration of half-maximal effect; nearly all actives have a fitted effect of over 55% in size
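Chicken DT40 Tdp1-/- cells complemented with human TDP1, 400 cells/well, exposed to compounds plus 20 nM camptothecin for at least 48 h at 37 C; viability read as ATP content by CellTiter-Glo luminescence.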
RORgamma inh: qHTS for inhibitors of ROR gamma transcriptional activity; AID 2551, 2010; Drosophila S2 Gal4-RORgamma UAS-luciferase reporter, 20 h; Potency, µM (highest dose often 53.6 µM), for the others: at the top dose activity change, negative = inhibition, actives largely listed as inhibitors; Nuclear receptor ROR-gamma (Mus musculus), P51450; actives 5.4% (n = 310,000); note: potency is the fitted concentration of half-maximal effect; nearly all actives have a fitted effect of over 60% in size
Target sequence (P51450 whole entry, looked up, the tested form may be a part): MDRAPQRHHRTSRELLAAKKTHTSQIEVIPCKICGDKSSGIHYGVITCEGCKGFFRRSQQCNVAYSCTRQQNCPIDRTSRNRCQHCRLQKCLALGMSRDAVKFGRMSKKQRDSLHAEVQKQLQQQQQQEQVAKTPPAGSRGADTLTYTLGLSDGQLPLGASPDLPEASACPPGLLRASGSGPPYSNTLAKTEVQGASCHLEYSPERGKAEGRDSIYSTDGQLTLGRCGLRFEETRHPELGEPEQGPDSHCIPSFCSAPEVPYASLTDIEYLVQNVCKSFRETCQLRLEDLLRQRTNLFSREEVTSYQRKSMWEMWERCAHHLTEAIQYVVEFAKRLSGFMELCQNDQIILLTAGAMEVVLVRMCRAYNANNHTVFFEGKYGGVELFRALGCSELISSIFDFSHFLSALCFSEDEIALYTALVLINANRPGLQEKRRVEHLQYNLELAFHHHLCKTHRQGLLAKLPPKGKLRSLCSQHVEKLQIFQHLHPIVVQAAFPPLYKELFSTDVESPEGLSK
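Schneider cells (Drosophila), stable Gal4 DBD–ROR gamma + UAS-luc; 1 hr cmpd preincubation; Cu2+ induction 700 uM final; 20 hr ambient; luminescence.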
IL1B secr inh: qHTS for Inhibitors of Inflammasome Signaling: IL-1-beta AlphaLISA Primary Screen; THP-1 LPS/ATP IL-1B secretion, AlphaLISA, 16 h; active compounds read low; activity change, % at 57.5 µM; actives 4.7% (n = 360,000); AID 743279, 2014; in the data active = activity change below about -50%; inconclusive = mostly about -30% to -49%
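THP-1 cells pretreated 1 hr with compounds (up to 57.5 uM final), then stimulated with LPS (250 ng/mL final) plus ATP (1.25 mM final); secreted IL-1B measured by AlphaLISA after 16 hr, decreased signal indicating inhibition.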
Numbers without * were called inactive; [ ] = remark or other dose. An excerpt weighted towards active compounds, which were near 21% of everything screened. Unless noted, calls come from the whole dose curve; as a rule, active = well fitted curve in the direction sought with a large enough effect; inconclusive = small, poorly fitted or top-dose-only effect, or another doubt; inactive = no such curve, though single readings can be large; an effect the other way counts as inactive or inconclusive. % is set by controls: 0 for no effect and ±100 for the full control effect.

`CCCNC(=O)OC[C@H]1O[C@@H](CCO/N=C2/[C@H]3O[C@@H]3[C@@H](O)[C@H]3[C@H]2CCn2c(=O)n(-c4ccccc4)c(=O)n23)C=C[C@@H]1Oc1ccc(OC)cc1` gave VP16 counter 0.7%[10 µM] and RORgamma inh 1.0%[10 µM].
For O=C(CC1SC(=Nc2cccc3ccccc23)N(Cc2ccccn2)C1=O)Nc1ccccc1Br (stereo not drawn) the results were ELG1 DNA repair inconclusive, DT40 TDP1 no CPT 2.31µM*, VP16 counter -10.5%, DT40 TDP1 CPT 4.61µM*, RORgamma inh -13.6% and IL1B secr inh -4.0.
Screening O=C(c1ccco1)N1CCCN(C(=O)c2ccco2)CC1 returned ELG1 DNA repair -0.2%, DT40 TDP1 no CPT -29.9%, VP16 counter 6.5%, DT40 TDP1 CPT inconclusive, RORgamma inh -20.9% and IL1B secr inh 0.1.
`Cc1[nH]n(-c2ccccc2)c(=O)c1C(c1cccc([N+](=O)[O-])c1)c1c(C)[nH]n(-c2ccccc2)c1=O` gave ELG1 DNA repair 5.1%, DT40 TDP1 no CPT 20.6µM*, VP16 counter -14.2%, DT40 TDP1 CPT inconclusive, RORgamma inh 25.5% and IL1B secr inh -84.7*.
CCCn1c(CC)nc([N+](=O)[O-])c1Sc1ncn[nH]1 was read as DT40 TDP1 no CPT inconclusive, DT40 TDP1 CPT inconclusive and IL1B secr inh 0.0.
Screening CCOC(=O)Cc1ccc(NC(=O)Nc2cc3c(cc2N2CCCCC2)n(C)c(=O)n3C)cc1 returned DT40 TDP1 no CPT 2.59µM* and DT40 TDP1 CPT 4.61µM*.
For CC(=O)Nc1ccc(NC(=O)C(C)OC(=O)CNS(=O)(=O)c2cccc(Cl)c2)cc1 (stereo not drawn) the results were ELG1 DNA repair 17.1%, DT40 TDP1 no CPT -1.7%, VP16 counter 1.6%, DT40 TDP1 CPT -7.2%, RORgamma inh -6.2% and IL1B secr inh 25.5.
For COc1ccc2c(c1)Cc1sc(NC(=O)c3cccs3)nc1-2 the results were ELG1 DNA repair inconclusive, DT40 TDP1 no CPT 20.6µM*, VP16 counter inconclusive, DT40 TDP1 CPT inconclusive, RORgamma inh 7.94µM* and IL1B secr inh -12.5.
For S=c1[nH]nc(-c2cccnc2)n1-c1ccccc1 the results were ELG1 DNA repair -11.3%, DT40 TDP1 no CPT -6.5%, VP16 counter inconclusive, DT40 TDP1 CPT -9.5%, RORgamma inh 7.94µM* and IL1B secr inh 17.1.
Screening CCc1nc2c(OCCC3CCCCC3)cccn2c1N(C=O)Cc1ccccc1 returned DT40 TDP1 no CPT inconclusive, DT40 TDP1 CPT 16.4µM* and IL1B secr inh -26.1.
Cc1ccccc1-c1csc(C(O)c2ccccc2)n1 (stereo not drawn) was read as DT40 TDP1 no CPT 0.2%, DT40 TDP1 CPT -19.6% and IL1B secr inh -17.5.
For O=C(COc1ccccc1)Nc1nc(-c2ccncc2)cs1 the results were ELG1 DNA repair -5.6%, DT40 TDP1 no CPT 16.4µM*, VP16 counter -4.5%, DT40 TDP1 CPT 20.6µM*, RORgamma inh 30.6% and IL1B secr inh 37.2.
Cc1cccc(C)c1NC(=O)Cn1c(=O)n(Cc2ccccc2)c(=O)c2c(C)c(C(=O)N(C)C)sc21 was read as DT40 TDP1 no CPT inconclusive and DT40 TDP1 CPT 16.4µM*.
`Brc1ccc(Br)c2cnccc12` gave DT40 TDP1 no CPT -15.5%, DT40 TDP1 CPT 4.7% and IL1B secr inh 13.8.
Screening COC(=O)c1[nH]c2ccc(Br)cc2c1NC(=O)CN1CCCc2ccccc21 returned ELG1 DNA repair 8.2µM*, DT40 TDP1 no CPT 18.4µM*, VP16 counter -0.1%, DT40 TDP1 CPT 20.6µM*, RORgamma inh 41.3% and IL1B secr inh -52.9*.
`COc1ccc(CCN2C(=O)N(c3ccc(F)cc3)C(=O)C2CC(=O)Nc2ccc(F)c(F)c2)cc1` (stereo not drawn) gave DT40 TDP1 no CPT 20.6µM* and DT40 TDP1 CPT 11.6µM*.
For CC(C)(C)OC(=O)N1C2C=CC1C1=COCCN1C2=O (stereo not drawn) the results were VP16 counter 1.0% and RORgamma inh 30.9%.
Screening C=CCC(NCc1ccccc1)c1ccccc1 (stereo not drawn) returned ELG1 DNA repair 20.8%, DT40 TDP1 no CPT -7.6%, VP16 counter -4.2%, DT40 TDP1 CPT 4.2%, RORgamma inh 6.8% and IL1B secr inh -6.1.
Screening O=S(=O)(c1ccccc1)C1(S(=O)(=O)c2ccccc2)CCCC1 returned ELG1 DNA repair -1.0%, DT40 TDP1 no CPT -2.3%, VP16 counter 1.3%, DT40 TDP1 CPT -7.6%, RORgamma inh 3.0% and IL1B secr inh 0.4.
CCOC(=O)c1cccc(NC(=O)CCCn2c(=O)c3cccn3c3cccnc32)c1 was read as ELG1 DNA repair -4.7%, DT40 TDP1 no CPT -21.0%, VP16 counter 1.2%, DT40 TDP1 CPT inconclusive, RORgamma inh -3.0% and IL1B secr inh -8.9.
Screening Cc1cc(C)n(-c2nnc(NCc3ccc(Cl)cc3)nn2)n1 returned ELG1 DNA repair -10.1%, DT40 TDP1 no CPT inconclusive, VP16 counter 3.8%, DT40 TDP1 CPT -14.0%, RORgamma inh inconclusive and IL1B secr inh 20.3.
For CC(OC(=O)CSc1ccccc1)C(=O)NC1CCCCC1C (stereo not drawn) the results were ELG1 DNA repair 12.6%, DT40 TDP1 no CPT -5.0%, DT40 TDP1 CPT 3.7% and IL1B secr inh 13.2.
`COc1cc2c(cc1OC)C(NC(=O)c1ccc(C)cc1)CC2=O` (stereo not drawn) gave ELG1 DNA repair inconclusive, DT40 TDP1 no CPT 20.9%, VP16 counter -15.3%, DT40 TDP1 CPT -4.7%, RORgamma inh 10.0% and IL1B secr inh 33.3.
Screening Cc1ccc(C)c(-c2csc(NC(=O)C3=COCCO3)n2)c1 returned ELG1 DNA repair inconclusive, DT40 TDP1 no CPT 16.4µM*, DT40 TDP1 CPT 20.6µM* and IL1B secr inh -10.4.

Screening results as filed in PubChem.
